Experimental data published in PubChem BioAssay AID602396 (The Scripps Research Institute Molecular Screening Center, 2012).
Screen size: about 360,000 compounds; about 460 (0.13%) were called active.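 The calls were made as follows: active = inhibition above the mean inhibition of all tested compounds plus 3 SD (cut at about 73% in these data); inactive = the rest.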 What follows is part of a selection rich in actives, with near analogues and random picks from the rest.

Biological target: Nuclear receptor subfamily 5 group A member 2 (Homo sapiens) (UniProt O00482)
Sequence (O00482 whole entry, looked up): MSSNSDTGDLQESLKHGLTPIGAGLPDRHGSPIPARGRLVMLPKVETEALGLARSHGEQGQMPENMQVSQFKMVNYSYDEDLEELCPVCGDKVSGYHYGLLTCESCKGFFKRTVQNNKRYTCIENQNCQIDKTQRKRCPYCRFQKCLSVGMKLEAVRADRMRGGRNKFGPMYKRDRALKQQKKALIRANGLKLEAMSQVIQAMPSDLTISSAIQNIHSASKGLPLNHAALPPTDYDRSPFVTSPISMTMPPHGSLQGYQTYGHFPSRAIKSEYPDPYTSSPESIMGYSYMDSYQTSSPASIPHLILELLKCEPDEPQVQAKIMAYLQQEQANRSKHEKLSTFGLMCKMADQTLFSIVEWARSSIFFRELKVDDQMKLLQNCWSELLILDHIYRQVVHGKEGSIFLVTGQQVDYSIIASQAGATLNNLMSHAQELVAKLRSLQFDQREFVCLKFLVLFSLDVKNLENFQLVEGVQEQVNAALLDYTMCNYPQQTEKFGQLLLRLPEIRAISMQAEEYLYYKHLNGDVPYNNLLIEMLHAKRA
Test: LRH-1 (NR5A2) inverse agonists, primary screen, cell-based, luminescence, HEK293T, StAR-luciferase reporter (AID 602396);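 also: 0% = DMSO wells and 100% = reporter-only cells lacking LRH-1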
Conditions: LRH-1 transfected, 24 h, at 3.6 µM, stronger effect = higher value

SMILES | inhibition
COCCCN1C(=O)C(=O)/C(=C(/O)c2ccc(S(=O)(=O)N3CCOCC3)cc2)C1c1ccc(F)cc1 (stereo not drawn) | 9.93% (inactive)
Cc1ccc(-c2noc(C3CCCN(C(=O)c4cccc(Cl)c4)C3)n2)o1 (stereo not drawn) | -49.4% (inactive)
CCC1OC(C2CC2)CC2=C1C(=O)OC(C)(C)O2 (stereo not drawn) | -31.2% (inactive)
CCCCn1c(N)c(N(CC)C(=O)c2ccccc2C(F)(F)F)c(=O)[nH]c1=O | -19.4% (inactive)
OCCCNc1nccc(-c2cc(Nc3cccc(Cl)c3)ncn2)n1 | 96.8% (active)
Cc1cccc2cc(CN(C(=O)c3cccs3)c3ccccc3)c(=O)[nH]c12 | -23.1% (inactive)
CC(=O)N1CCSc2ccc(S(=O)(=O)N3CCC(C)CC3)cc21 | 2.83% (inactive)
CC1C=CCC2C(=O)N(c3cccc(C(=O)N4CCCCCC4)c3)C(=O)C12 (stereo not drawn) | 6.85% (inactive)
CCC(c1nnnn1-c1ccc2c(c1)OCCO2)N1CCN(c2ccc(C(F)(F)F)cn2)CC1 (stereo not drawn) | -0.51% (inactive)
Cc1ccc(NC(=O)CSc2sc3c(O)cc(=O)[nH]c3c2C#N)cc1C | 6.61% (inactive)
c1cc(-c2ccc3[nH]ccc3c2)n2ccnc2c1 | -8.26% (inactive)
N#Cc1ccc(CN2CCN(CC(=O)Nc3ccccc3C(=O)NC3CC3)CC2)cc1 | 9.21% (inactive)
[2H]C(CCOS(N)(=O)=O)c1ccccc1 (stereo not drawn) | 3.1% (inactive)
CC1(C)C(=O)C2(CCCCC2)C(=O)OC1c1cccs1 (stereo not drawn) | 5.23% (inactive)
CN(C)S(=O)(=O)c1ccc(N2CCCC2)c(C(=O)Nc2cccc(F)c2)c1 | 8.36% (inactive)
COC(=O)C1=NN(c2ccccc2)C2C(=O)N(c3ccccc3OC)C(=O)C12 (stereo not drawn) | 10% (inactive)
CCOC(=O)N1CCN(S(=O)(=O)c2cc3c(cc2C)NC(=O)CO3)CC1 | 12.8% (inactive)
CCCCCN(C(=O)NC(=O)Nc1cccc(C)c1C)S(C)(=O)=O | -7.26% (inactive)
O=C(NNC(=O)c1cnccc1C(F)(F)F)c1ccc(Cl)cc1 | -7.32% (inactive)
NC(=NC(=O)c1ccccc1)C1=C(O)CCC1=O | -13.8% (inactive)
NC(N)=N/N=C/c1ccc(OCc2ccc(Cl)cc2Cl)cc1 | -0.41% (inactive)
COc1cc(OC)c2c(c1)OC(=O)CC2c1cc(OC)c(OC)c(OC)c1 (stereo not drawn) | 2.48% (inactive)

SMILES | inhibition
Cc1cc(N2CCCC2=O)cc(C)c1S(N)(=O)=O | 7.43% (inactive)
CC[C@H]1CN2CCc3cc(OC)c(OC)cc3[C@@H]2C[C@@H]1C[C@H]1NCCc2cc(OC)c(OC)cc21 | 103% (active)
Cc1ccc(-n2c(=O)cc(N3CCN(Cc4ccccc4)CC3)[nH]c2=O)cc1 | 8.9% (inactive)
COCCN(C(=O)C(C)N1C(=O)c2ccccc2C1=O)c1c(N)n(CC(C)C)c(=O)[nH]c1=O (stereo not drawn) | -4.66% (inactive)
Cc1cc(NC(=O)CS(=O)(=O)c2cn(C)c3ccccc23)no1 | -3.59% (inactive)
CCOC(=O)CN(C(=O)COc1nc(-c2ccccc2)cc(C)c1C#N)c1ccc(F)cc1 | 21.9% (inactive)
Cc1cc(CNCc2c(C(=O)N(C)Cc3ccccc3)nc3ccccn23)nn1C | 12.7% (inactive)
O=C(NCCCn1ccnc1)C(=O)c1cn(CC(=O)N2CCCCCC2)c2ccccc12 | 9.94% (inactive)
CCOC(=O)C(C)Oc1cccc2c(=O)n(CC(=O)NCCc3ccc(OC)c(OC)c3)ccc12 (stereo not drawn) | 3.91% (inactive)
CN(C)CCCn1c(N)c(C#N)c2nc(C#N)c(C#N)nc21 | -20% (inactive)
Cc1ccc(CNC(=O)C2CCCN2S(=O)(=O)c2ccc3c(c2)C(C)(C)C(=O)N3C)cc1 (stereo not drawn) | 4.35% (inactive)
Cc1ccc(OS(=O)(=O)c2ccc(-c3csc(C)n3)s2)c(C)c1 | -6.88% (inactive)
CCN(CC)S(=O)(=O)c1cccc(C(=O)NCC(=O)OCC(=O)NCc2ccccc2)c1 | 1.85% (inactive)
c1ccc(-c2nccc(-c3ccc(-n4cnc5ccccc54)cc3)n2)nc1 | 5.78% (inactive)
O=C(CSc1ccccn1)Nc1nc2c(ccc3ccccc32)s1 | -23.7% (inactive)
CC(C)(C)Nc1nc(-c2ccccn2)nc2ccccc12 | 85% (active)
COC(=O)[C@]1(C)N[C@H](CN(C)C(=O)c2ccc(C(C)(C)C)cc2)[C@@H]2C(=O)N(C)C(=O)[C@@H]21 | -20.1% (inactive)
CCOCCCNC(=O)C(NC(=O)c1ccc(=O)[nH]c1)c1ccc(Cl)cc1 (stereo not drawn) | 11.9% (inactive)
Cc1ccc(CC2CC(=O)N(c3cc(C)ccc3C)C2=O)cc1 (stereo not drawn) | 5.12% (inactive)
CC1CCCCC1NC(=O)NC(=O)COC(=O)C1=NN(c2ccccc2)C(=O)CC1 (stereo not drawn) | -11.1% (inactive)
O=C(Nc1cc(-c2ccccc2)nn1-c1ccccc1F)c1ccc([N+](=O)[O-])cc1 | -5.47% (inactive)
CCOc1ccc(Br)cc1S(=O)(=O)Nc1ccc(C(=O)OC(C)C(=O)N(C)c2ccccc2)cc1 (stereo not drawn) | -9.98% (inactive)

SMILES | inhibition
CCN(C(=O)COC(=O)CCC(=O)c1cccs1)C1CCCCC1 | 4.1% (inactive)
O=C(NC1CCC(O)CC1)c1ccccc1OCc1ccc(F)cc1 (stereo not drawn) | 21.9% (inactive)
Cn1c(=O)c2c(nc(OCc3cccnc3)n2Cc2ccccc2)n(C)c1=O | -21.8% (inactive)
Cc1ccc(S(=O)(=O)N2C3C=CC(C3)C2C(=O)O)cc1 (stereo not drawn) | -13.6% (inactive)
C=CCn1c(SCC(=O)c2c(N)n(C)c(=O)n(C)c2=O)nc2sc(CC)cc2c1=O | -16.9% (inactive)
CC(=O)NS(=O)(=O)c1ccc2c(c1)Cc1cc(S(=O)(=O)NC(C)=O)ccc1-2 | 9.84% (inactive)
CCn1nc(C)cc1C(=O)N1CCCC(C(=O)c2cccc(OC)c2)C1 (stereo not drawn) | 6.22% (inactive)
COc1ccccc1N1CCN(CC(=O)NCCc2ccc(S(N)(=O)=O)cc2)CC1 | 16.7% (inactive)
COc1ccc(OCCn2ccnc2C)cc1 | 10.9% (inactive)
CC12CN(NC(=O)c3ccc(Cl)cc3)C3(C#N)CC1CCC23C (stereo not drawn) | 8.96% (inactive)
Cc1ccccc1/[N+]([O-])=C/c1ccncc1 | 13% (inactive)
CC1CCCCC1NC(=O)CO/N=C/c1ccc(OC(F)F)cc1 (stereo not drawn) | 6.95% (inactive)
O=C(NCc1ccncc1)C1CCCN(S(=O)(=O)c2ccc(Br)cc2)C1 (stereo not drawn) | 2.98% (inactive)
Cn1c(N)c(C(=O)COC(=O)COc2ccc(Cl)cc2)c(=O)n(C)c1=O | 4.34% (inactive)
COc1ccc(OC)c(CCNC(=O)c2nn(C)c3c2CS(=O)(=O)c2ccccc2-3)c1 | 7.08% (inactive)
CCN(CC)CCCNC(=O)c1c(O)c2cc(F)cc3c2n(c1=O)C(C)CC3 (stereo not drawn) | -10.8% (inactive)
CCCCCCCCn1c2c(c(=N)c3c1CCC3)CCCC2 | 89.8% (active)
CC(=O)Nc1ccc(SC[C@H](Cc2ccccc2)N2CC[C@@H](C)CCC2=O)cc1 | -2.81% (inactive)
O=C(Nc1nnc(CCN2CCCCC2)s1)c1cccc(Cl)c1 | 0.75% (inactive)
CCN1/C(=C\c2ccc3ccccc3[n+]2CC)Sc2cc(C)ccc21 | 93.7% (active)
Cc1cn([C@H]2C[C@H](O)[C@@H](CNC(=O)[C@H](N)Cc3cccnc3)O2)c(=O)[nH]c1=O | 2.03% (inactive)
CCn1c(C)nc2c1C(=O)c1ccccc1C2=O | -4.55% (inactive)

SMILES | inhibition
CCN(CC)C(=O)C1=C(C)N(Cc2ccccc2)C(=O)C(CC(=O)NC(c2ccccc2)c2ccccc2)C1 (stereo not drawn) | -17.2% (inactive)
COc1ccc(OC)c(NC(=O)c2ccc3c(c2)C(=O)N(c2ccc(OC(C)=O)cc2)C3=O)c1 | 15.1% (inactive)
Cc1cc(Nc2ccc(C)c(C)c2)n2ncnc2n1 | 18.7% (inactive)
CCCOc1ccc(CN(CCO)CCO)cc1C(=O)OC | 23.4% (inactive)
Cc1ccn2c(=O)nc(SCC(=O)NCc3ccc4c(c3)OCO4)nc2c1 | -9.89% (inactive)
CCC(C)(C)NC(=O)C(c1cccn1C)N(Cc1ccc(C)cc1)C(=O)Cn1nnc2ccccc21 (stereo not drawn) | 22.9% (inactive)
CCN(CC)S(=O)(=O)c1ccc(OC)c(NC(=O)CCc2c(C)noc2C)c1 | 8.03% (inactive)
COc1ccc(NC(=O)c2cccc3c2C(=O)N(CC2CCCO2)C3)cc1OC (stereo not drawn) | -15.8% (inactive)
Cn1c(N)cc(-c2ccc(F)cc2)c(C#N)c1=O | 6% (inactive)
COC1=CC(=O)OC(C)(c2ccccc2)C1 (stereo not drawn) | -28% (inactive)
CC1CC(c2ccccc2)n2nc(NC(=O)c3cccs3)nc2N1 (stereo not drawn) | 5.57% (inactive)
C[C@@H]1CN([C@@H](C)CO)C(=O)CCCn2cc(nn2)CO[C@H]1CN(C)S(=O)(=O)c1ccc(-n2cccn2)cc1 | 1.12% (inactive)
CC(Nc1nc(C(F)(F)F)nc2ccccc12)c1cccs1 (stereo not drawn) | 14.1% (inactive)
CCCCCCNC(=O)O[C@]12C[C@@H](C(=O)OC)[C@@H](C(=O)OC)C[C@@]1(O)CN(S(=O)(=O)c1ccc(C)cc1)C2 | -18% (inactive)
O=C(Nc1ccccc1N1CCOCC1)c1ccc(OCc2cscn2)cc1 | 3.78% (inactive)
CCc1nc2c(OCc3ccc(F)c(F)c3)cccn2c1N(C)C(=O)c1ccco1 | -12.9% (inactive)
Cc1ccc(C(=O)COC(=O)CCN2C(=O)C3C4CC(C(Br)C4Br)C3C2=O)cc1 (stereo not drawn) | -1.24% (inactive)
CCC1=NN(C(=O)Cc2ccc([N+](=O)[O-])cc2)C(O)(c2ccc(Br)cc2)C1 (stereo not drawn) | -7.24% (inactive)
CC(=O)Nc1ccc(NC(=O)CSc2nnnn2-c2ccccc2F)cc1 | 3.27% (inactive)
CCOc1ccc(Br)cc1S(=O)(=O)Nc1cccc(S(=O)(=O)N(CC)CC)c1 | -37.2% (inactive)
COc1ccc(N(C(=O)c2ccc(C)cc2)S(=O)(=O)c2cccs2)cc1 | 2.34% (inactive)
O=C(CN(Cc1ccccc1)C(=O)c1ccc2c(c1)OCCO2)NCc1ccc2c(c1)OCO2 | 4.07% (inactive)
